This passage reports inhibition results from ChEMBL document CHEMBL1961873, “Compounds: GSK PKIS; Assays: Nanosyn kinase panel” (2012).

The target in experiment [1] is Tyrosine-protein kinase Fer (Homo sapiens) (UniProt P16591). Particulars: at 1 µM.
In experiment [2] the target is Tyrosine-protein kinase Fes/Fps (Homo sapiens) (UniProt P07332). Particulars: at 0.1 µM.
Experiment [3] has the same target. Particulars: at 1 µM.
The target in experiment [4] is Fibroblast growth factor receptor 1 (Homo sapiens) (UniProt P11362). Particulars: at 0.1 µM.
Fibroblast growth factor receptor 1 (Homo sapiens), sequence (P11362 22-822 limits assumed): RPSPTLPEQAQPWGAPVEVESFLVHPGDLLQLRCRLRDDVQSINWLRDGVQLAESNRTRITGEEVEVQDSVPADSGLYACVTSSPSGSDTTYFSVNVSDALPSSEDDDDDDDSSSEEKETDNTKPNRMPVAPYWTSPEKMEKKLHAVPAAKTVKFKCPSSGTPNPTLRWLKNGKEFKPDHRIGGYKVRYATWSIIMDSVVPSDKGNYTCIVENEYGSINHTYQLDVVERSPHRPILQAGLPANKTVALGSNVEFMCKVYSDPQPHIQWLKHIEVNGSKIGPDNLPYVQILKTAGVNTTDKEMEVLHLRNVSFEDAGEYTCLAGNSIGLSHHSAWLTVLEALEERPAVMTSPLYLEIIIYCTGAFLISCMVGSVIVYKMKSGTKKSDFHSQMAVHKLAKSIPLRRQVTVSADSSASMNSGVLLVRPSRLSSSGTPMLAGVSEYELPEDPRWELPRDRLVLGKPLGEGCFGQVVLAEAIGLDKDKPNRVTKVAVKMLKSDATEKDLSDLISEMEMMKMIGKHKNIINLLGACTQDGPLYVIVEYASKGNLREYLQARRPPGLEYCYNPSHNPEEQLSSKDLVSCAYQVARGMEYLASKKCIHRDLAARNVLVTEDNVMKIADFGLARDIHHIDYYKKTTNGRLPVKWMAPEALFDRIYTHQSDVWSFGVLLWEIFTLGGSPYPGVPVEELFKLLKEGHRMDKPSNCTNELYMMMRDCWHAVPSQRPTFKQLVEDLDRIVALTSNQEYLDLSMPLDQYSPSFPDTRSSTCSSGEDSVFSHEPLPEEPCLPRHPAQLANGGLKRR
Experiment [5] shares this target. As to conditions: at 1 µM.
The target of experiment [6] is Fibroblast growth factor receptor 2 (Homo sapiens) (UniProt P21802). As to conditions: at 0.1 µM.
Experiment [7] shares this target. Particulars: at 1 µM.
Experiment [8] addresses Fibroblast growth factor receptor 3 (Homo sapiens) (UniProt P22607). As to conditions: at 1 µM.
The target of experiment [9] is Fibroblast growth factor receptor 4 (Homo sapiens) (UniProt P22455). As to conditions: at 0.1 µM.
Experiment [10] shares this target. Particulars: at 1 µM.
For experiment [11], the target named is Tyrosine-protein kinase Fgr (Homo sapiens) (UniProt P09769). Particulars: at 0.1 µM.
The target is the same in experiment [12]. As to conditions: at 1 µM.
Experiment [13] addresses Vascular endothelial growth factor receptor 1 (Homo sapiens) (UniProt P17948). Particulars: at 0.1 µM.
The target is the same in experiment [14]. Particulars: at 1 µM.
Experiment [15] addresses Receptor-type tyrosine-protein kinase FLT3 (Homo sapiens) (UniProt P36888). As to conditions: at 0.1 µM.
The target is the same in experiment [16]. Particulars: at 1 µM.
Experiment [17] concerns T1, Receptor-type tyrosine-protein kinase FLT3 (Homo sapiens), P36888 [D835Y].
T1 sequence (whole entry): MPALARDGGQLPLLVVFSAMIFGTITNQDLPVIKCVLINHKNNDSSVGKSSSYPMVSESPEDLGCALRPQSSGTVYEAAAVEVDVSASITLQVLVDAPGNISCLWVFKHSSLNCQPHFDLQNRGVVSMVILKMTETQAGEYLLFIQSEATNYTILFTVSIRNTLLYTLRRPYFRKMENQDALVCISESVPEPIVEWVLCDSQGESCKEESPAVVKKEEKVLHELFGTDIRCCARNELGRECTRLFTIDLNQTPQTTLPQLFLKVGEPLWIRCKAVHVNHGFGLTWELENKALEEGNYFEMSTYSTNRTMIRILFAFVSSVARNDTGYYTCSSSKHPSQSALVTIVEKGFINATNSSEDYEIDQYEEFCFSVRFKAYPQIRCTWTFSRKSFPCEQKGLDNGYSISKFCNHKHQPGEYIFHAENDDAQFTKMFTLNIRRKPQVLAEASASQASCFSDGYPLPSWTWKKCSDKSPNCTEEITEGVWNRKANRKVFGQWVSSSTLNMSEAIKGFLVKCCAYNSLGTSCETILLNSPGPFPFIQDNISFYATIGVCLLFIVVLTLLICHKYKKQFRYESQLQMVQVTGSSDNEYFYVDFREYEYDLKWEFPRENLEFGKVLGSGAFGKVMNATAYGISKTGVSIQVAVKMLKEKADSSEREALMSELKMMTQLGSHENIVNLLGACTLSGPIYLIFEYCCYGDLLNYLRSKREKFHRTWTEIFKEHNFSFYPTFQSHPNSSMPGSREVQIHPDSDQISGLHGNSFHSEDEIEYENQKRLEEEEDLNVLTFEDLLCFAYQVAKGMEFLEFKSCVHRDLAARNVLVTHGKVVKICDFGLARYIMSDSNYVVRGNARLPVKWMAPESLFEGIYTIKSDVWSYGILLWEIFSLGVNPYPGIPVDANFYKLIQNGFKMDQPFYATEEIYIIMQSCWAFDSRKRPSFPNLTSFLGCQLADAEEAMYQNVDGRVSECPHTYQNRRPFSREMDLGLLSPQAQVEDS
As to conditions: at 0.1 µM.

Experiment [18] concerns the target Non-receptor tyrosine-protein kinase TYK2 (Homo sapiens) (UniProt P29597). Particulars: at 1 µM.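 Also: values are mean percent inhibition of TYK2 kinase.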
Experiment [19] deals with T2, Tyrosine-protein kinase receptor TYRO3 (Homo sapiens) (UniProt Q06418).
T2 sequence (whole entry): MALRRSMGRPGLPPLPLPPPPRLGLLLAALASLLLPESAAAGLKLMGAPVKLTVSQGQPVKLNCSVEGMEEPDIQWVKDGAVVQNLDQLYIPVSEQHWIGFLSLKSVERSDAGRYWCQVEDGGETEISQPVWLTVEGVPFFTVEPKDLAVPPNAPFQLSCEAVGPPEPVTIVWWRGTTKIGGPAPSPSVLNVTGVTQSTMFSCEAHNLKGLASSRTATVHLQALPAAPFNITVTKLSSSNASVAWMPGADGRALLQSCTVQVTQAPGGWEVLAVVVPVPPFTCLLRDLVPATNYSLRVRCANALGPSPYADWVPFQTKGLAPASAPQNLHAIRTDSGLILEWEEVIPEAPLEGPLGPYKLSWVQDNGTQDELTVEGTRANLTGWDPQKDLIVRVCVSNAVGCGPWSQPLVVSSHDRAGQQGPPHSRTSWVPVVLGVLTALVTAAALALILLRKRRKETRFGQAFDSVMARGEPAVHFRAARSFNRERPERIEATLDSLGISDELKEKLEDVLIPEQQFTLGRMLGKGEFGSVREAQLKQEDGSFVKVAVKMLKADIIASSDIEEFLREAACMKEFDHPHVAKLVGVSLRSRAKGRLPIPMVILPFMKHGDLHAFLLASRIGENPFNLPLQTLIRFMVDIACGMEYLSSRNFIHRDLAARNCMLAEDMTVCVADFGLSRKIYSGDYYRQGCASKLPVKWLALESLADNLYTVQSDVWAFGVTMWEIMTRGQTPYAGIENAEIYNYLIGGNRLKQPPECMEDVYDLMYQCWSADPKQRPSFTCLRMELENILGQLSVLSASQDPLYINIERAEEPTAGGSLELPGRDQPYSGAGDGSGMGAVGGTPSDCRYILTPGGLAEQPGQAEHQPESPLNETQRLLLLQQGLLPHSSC
Particulars: at 0.1 µM.

Experiment [20] has as its target Fibroblast growth factor receptor 3 (Homo sapiens) (UniProt P22607). Particulars: at 0.1 µM.

Non-receptor tyrosine-protein kinase TYK2 (Homo sapiens), sequence (P29597 whole entry): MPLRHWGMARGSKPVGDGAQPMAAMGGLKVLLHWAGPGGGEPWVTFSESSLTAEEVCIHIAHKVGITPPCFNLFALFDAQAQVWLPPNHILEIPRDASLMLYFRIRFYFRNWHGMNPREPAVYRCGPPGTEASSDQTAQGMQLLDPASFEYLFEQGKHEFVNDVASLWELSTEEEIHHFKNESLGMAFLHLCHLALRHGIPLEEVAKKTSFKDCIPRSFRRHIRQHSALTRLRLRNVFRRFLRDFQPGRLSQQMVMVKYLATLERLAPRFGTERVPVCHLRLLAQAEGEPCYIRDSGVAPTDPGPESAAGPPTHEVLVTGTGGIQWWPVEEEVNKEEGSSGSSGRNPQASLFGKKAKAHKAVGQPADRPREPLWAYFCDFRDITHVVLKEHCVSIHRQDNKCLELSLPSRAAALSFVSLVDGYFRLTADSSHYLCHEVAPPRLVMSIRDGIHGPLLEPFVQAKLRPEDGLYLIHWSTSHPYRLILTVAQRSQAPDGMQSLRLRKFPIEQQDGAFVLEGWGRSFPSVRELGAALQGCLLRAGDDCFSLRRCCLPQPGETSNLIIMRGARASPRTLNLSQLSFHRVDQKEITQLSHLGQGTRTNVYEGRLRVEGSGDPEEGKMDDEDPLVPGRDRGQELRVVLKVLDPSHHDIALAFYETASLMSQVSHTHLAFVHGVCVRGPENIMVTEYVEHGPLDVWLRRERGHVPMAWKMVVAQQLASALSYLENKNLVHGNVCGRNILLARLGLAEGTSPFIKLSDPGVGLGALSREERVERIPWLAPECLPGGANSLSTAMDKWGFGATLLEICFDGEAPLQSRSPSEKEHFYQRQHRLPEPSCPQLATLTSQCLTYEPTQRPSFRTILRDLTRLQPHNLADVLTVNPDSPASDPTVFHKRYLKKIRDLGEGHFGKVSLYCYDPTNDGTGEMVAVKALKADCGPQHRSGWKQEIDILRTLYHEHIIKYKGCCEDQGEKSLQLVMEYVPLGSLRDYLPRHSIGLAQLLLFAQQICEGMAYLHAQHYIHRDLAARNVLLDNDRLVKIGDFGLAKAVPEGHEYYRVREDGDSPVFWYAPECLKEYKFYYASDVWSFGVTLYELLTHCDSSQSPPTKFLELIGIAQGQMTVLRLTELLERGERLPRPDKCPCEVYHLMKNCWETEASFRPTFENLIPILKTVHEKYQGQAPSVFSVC
Fibroblast growth factor receptor 3 (Homo sapiens), sequence (P22607 23-806 limits assumed): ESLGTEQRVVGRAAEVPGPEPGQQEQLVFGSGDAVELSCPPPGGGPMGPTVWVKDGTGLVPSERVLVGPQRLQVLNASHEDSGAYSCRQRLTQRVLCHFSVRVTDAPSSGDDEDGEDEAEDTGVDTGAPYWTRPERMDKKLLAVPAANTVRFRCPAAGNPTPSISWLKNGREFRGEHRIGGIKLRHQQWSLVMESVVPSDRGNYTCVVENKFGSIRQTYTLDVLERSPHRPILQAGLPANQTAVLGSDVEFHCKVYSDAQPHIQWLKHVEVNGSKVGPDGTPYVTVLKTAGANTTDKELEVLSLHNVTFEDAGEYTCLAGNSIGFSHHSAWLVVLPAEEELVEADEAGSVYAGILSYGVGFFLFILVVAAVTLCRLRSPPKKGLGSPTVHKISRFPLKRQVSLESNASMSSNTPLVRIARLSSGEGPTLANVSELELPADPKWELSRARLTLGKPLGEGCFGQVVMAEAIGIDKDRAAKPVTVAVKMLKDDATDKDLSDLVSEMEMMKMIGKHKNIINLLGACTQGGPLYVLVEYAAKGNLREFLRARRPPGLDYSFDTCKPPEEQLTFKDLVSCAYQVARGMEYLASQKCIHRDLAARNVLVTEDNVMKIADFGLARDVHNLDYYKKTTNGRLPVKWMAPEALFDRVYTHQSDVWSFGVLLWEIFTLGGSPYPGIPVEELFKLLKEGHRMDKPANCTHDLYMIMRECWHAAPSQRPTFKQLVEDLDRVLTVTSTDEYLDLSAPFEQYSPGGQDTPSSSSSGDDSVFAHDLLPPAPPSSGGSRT
Tyrosine-protein kinase Fes/Fps (Homo sapiens), sequence (P07332 whole entry): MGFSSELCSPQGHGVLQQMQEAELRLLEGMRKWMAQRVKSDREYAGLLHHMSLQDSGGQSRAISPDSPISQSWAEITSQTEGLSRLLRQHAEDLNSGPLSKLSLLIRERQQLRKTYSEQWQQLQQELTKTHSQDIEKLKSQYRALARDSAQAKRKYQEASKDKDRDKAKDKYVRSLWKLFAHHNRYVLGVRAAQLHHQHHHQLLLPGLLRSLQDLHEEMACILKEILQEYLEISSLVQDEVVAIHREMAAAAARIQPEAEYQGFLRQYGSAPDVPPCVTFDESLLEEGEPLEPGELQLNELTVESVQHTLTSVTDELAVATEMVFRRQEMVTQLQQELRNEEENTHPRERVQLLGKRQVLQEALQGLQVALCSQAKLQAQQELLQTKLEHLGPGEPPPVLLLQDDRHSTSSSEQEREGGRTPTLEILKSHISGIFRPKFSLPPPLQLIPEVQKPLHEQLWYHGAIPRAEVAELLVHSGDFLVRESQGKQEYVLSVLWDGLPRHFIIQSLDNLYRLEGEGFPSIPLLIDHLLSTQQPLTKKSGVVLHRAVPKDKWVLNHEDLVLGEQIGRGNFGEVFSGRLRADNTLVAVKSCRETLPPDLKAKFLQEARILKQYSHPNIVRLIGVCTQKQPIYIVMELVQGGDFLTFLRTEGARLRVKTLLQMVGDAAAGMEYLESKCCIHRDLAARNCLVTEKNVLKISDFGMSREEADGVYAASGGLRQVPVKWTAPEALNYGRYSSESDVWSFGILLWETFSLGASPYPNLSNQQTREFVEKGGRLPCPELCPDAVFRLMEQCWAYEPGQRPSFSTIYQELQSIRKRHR
Vascular endothelial growth factor receptor 1 (Homo sapiens), sequence (P17948 whole entry): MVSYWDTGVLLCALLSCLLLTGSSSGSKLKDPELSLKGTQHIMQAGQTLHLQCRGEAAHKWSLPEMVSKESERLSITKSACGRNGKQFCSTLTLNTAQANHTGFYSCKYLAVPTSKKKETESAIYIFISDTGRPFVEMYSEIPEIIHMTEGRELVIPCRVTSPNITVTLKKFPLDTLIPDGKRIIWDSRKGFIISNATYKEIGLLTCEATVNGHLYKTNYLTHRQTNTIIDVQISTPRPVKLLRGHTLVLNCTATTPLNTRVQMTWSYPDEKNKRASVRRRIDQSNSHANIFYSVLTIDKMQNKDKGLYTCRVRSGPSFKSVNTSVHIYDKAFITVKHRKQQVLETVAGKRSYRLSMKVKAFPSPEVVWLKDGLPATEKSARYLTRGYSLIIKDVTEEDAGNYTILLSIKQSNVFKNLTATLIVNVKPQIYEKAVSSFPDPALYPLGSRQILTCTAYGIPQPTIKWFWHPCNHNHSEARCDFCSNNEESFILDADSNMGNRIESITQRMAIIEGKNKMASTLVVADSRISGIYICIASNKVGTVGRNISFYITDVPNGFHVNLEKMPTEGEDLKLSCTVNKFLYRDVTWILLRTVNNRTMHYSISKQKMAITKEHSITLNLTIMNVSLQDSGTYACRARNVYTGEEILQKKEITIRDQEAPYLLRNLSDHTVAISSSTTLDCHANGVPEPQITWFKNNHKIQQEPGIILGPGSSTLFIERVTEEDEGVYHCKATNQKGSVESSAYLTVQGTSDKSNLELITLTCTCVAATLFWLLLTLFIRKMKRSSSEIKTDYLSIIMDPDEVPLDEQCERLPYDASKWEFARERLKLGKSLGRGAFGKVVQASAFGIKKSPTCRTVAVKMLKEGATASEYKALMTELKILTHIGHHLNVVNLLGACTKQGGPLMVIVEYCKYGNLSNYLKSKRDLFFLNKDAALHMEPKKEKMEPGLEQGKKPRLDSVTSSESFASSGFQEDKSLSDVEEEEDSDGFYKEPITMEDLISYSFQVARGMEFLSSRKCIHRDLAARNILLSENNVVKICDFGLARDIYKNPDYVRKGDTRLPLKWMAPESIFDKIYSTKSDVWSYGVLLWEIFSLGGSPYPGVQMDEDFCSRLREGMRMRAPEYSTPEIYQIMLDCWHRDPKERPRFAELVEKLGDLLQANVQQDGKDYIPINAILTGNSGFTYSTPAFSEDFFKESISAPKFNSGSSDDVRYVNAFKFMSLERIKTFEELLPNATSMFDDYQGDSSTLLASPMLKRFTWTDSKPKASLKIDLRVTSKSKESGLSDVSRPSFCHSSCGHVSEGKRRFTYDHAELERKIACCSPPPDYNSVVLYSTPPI

On to `NS(=O)(=O)c1ccc(NC=C2C(=O)Nc3ccc4ncsc4c32)cc1`, for which the inhibition in experiment [1] was 27.7%; in experiment [2] it was 12.3%; in experiment [3], 17.1%; in experiment [4] it was 13.4%; in experiment [5] it was 41.9%; in [6] it was 31.5%. Besides, the inhibition in experiment [7] is 63.8%; in experiment [8], 65%; in experiment [9], -2.6%; in [10], 11.5%; in [11], 6.25%; in experiment [12] it was 36.2%. Besides, the inhibition in [13] is 19.3%; in experiment [14], 67.6%; in experiment [15] it was 47.7%; in [16], 85.4%; in [17], 59.9%; in experiment [18] it was 63.6%. Besides, the inhibition in experiment [19] worked out at 8.88%.

On to `COC(=O)Nc1nc2cc(Oc3ccc(NC(=O)Nc4cccc(Br)c4)cc3)ccc2[nH]1`, for which the inhibition is 4.33% in experiment [1]; 1.77% in [2]; 2.25% in experiment [3]; 3.32% in experiment [4]; 0.5% in experiment [5]; 1.09% in [6]. Also, the inhibition is 3.33% in experiment [7]; 4.36% in [20]; 2.66% in [8]; -1.88% in experiment [9]; 2.05% in [10]; 4.68% in [11]. In addition, the inhibition in experiment [12] is 2.98%; in experiment [13], 33%; in experiment [14], 53.7%; in [15], 32.8%; in [16], 56.7%; in [17], -2.2%. The inhibition is 0.6% in [18] and 6.92% in [19].

In the case of `Cc1ccc(NC(=O)CC2CC2)cc1-c1ccc(C(=O)NCC2CC2)cc1`, the inhibition was 7.65% in [1]; 2.28% in experiment [2]; 4% in [3]; 5.11% in [4]; 4.06% in experiment [5]; 1.09% in experiment [6]. Moreover, the inhibition in experiment [7] is 4.24%; in experiment [20] it was 2.17%; in experiment [8], 3.92%; in [9], -2.17%; in experiment [10] it was 1.67%; in [11], 7.45%. Besides, the inhibition is 6.65% in experiment [12]; -0.36% in experiment [13]; 1.74% in [14]; 1.93% in [15]; 3.21% in experiment [16]; -2.84% in experiment [17]. In addition, the inhibition in experiment [18] was -2.78%; in [19], 2.48%.

As for `c1ccc(Nc2ncc(-c3ccccc3)o2)cc1`, the inhibition was 0.57% in [1]; 3.92% in [2]; 4.9% in [3]; -1.19% in [4]; 8.3% in experiment [5]; 6.37% in experiment [6]. Moreover, the inhibition in experiment [7] was determined as 10.5%; in experiment [20], 7.27%; in experiment [8], 6.62%; in experiment [9] it was 2.33%; in experiment [10], 0.73%; in [11], 5.98%. For the same compound, the inhibition in experiment [12] is 15%; in experiment [13], 1.21%; in experiment [14], 11.7%; in experiment [15], 33.1%; in [16], 78.8%; in experiment [17] it was 5.03%. The inhibition was -4.84% in [18] and 4.31% in [19].

Consider `Cc1nc(-c2ccccc2)n2nc(NCCCN3CCOCC3)ncc12`, for which the inhibition is 2.98% in experiment [1]; 2.16% in experiment [2]; 3.03% in experiment [3]; -1.62% in experiment [4]; -3.57% in [5]; 3.94% in [6]. The inhibition in [7] stood at 11.8%; in experiment [20], 6.35%; in experiment [8], 4.45%; in experiment [9] it was 6.31%; in experiment [10] it was 3.35%; in experiment [11], 2.33%. In addition, the inhibition in experiment [12] was 4.11%; in [13], 2.94%; in [14], -1.07%; in experiment [15], 2.39%; in experiment [16], 4.33%; in experiment [17], -0.33%. In addition, the inhibition stood at 0.82% in experiment [18] and 0.92% in experiment [19].

As for `COc1cc2ncn(-c3cc(OCc4ccccc4S(C)(=O)=O)c(C#N)s3)c2cc1OC`, the inhibition in experiment [1] was 10.3%; in experiment [2], 2.71%; in experiment [3], 3.13%; in experiment [4], 12.1%; in [5] it was 19.3%; in [6] it was 8.86%. The inhibition in [7] was determined as 31.6%; in [20], 9.71%; in experiment [8], 24.1%; in [9], 2%; in experiment [10], 1.47%; in [11], 15.2%. The inhibition in [12] was 59.6%; in experiment [13] it was 3.31%; in experiment [14] it was 15.7%; in experiment [15] it was 3.03%; in experiment [16] it was 11.6%; in [17], 5.25%. Also, the figures for the inhibition in [18] and in experiment [19] were 1.09% and 4.94%, respectively.

Consider `COc1cccc(-n2ncc3c(N/N=C/c4ccc(C)cc4)ncnc32)c1`, for which the inhibition in experiment [1] stood at 17.5%; in [2] it was 5.32%; in experiment [3], 10.3%; in experiment [4], 4.11%; in [5], 17.7%; in experiment [6], 9.23%. In addition, the inhibition in [7] is 7.12%; in experiment [20] it was 9.56%; in experiment [8], 6.72%; in experiment [9], 4.16%; in experiment [10], 1.93%; in experiment [11], 3.81%. Also, the inhibition is 18.9% in experiment [12]; -0.93% in experiment [13]; 0.15% in experiment [14]; 0.84% in experiment [15]; 5.84% in experiment [16]; 2.71% in experiment [17]. The inhibition in experiment [18] was -1.47%; in [19], 1.83%.

Usually inhibition stands for the change of the read-out against control, counted positive when it falls.
